Data as given in PubChem BioAssay AID900 (National Center for Advancing Translational Sciences (NCATS), 2007).
Where “and” joins values, the source holds several entries; their conditions need not be identical. Identical values can stand only once. Hit rate of the full screen: of about 75,000 compounds, about 20 (0.03%) were called active. Inconclusive results (about 1%) are left out. The call rests on the fitted dose curve; in most records, active means well fitted inhibition curve with a large enough effect; inconclusive means small, poorly fitted or top-dose-only effect; inactive means flat fitted curve, though single readings scatter. These entries were drawn from the full list.

biological target: Caspase-1 (Homo sapiens) (UniProt P29466); test: qHTS Assay for Allosteric/Competitive Inhibitors of Caspase-1; details: Caspase-1 enzyme, Ac-WEHD-AFC fluorogenic rate; series mostly up to 57.5 µM; activity change, negative = inhibition: at the top concentration
Text: NIH Molecular Libraries Screening Centers Network [MLSCN]
NIH Chemical Genomics Center [NCGC]
PI Name: Dr. James Wells,
Dr. Enrique Perez-Paya, Dr.Janice Williams, Dr. Dennis Wolan, a person
The caspases (Cysteine Aspartyl Protease) comprise a related family of 14 dimeric proteases that are critical mediators of apoptosis (programmed cell death) and inflammation. The caspases represent an important class of drug targets for stroke, ischemia, cancer and inflammatory diseases. […] One goal of this project was to identify compounds that act as allosteric inhibitors via stabilizing the procaspase form of the enzyme. Previous work in Well's laboratory has shown that such allosteric inhibitors can be identified and these act by binding at the dimer interface of enzyme (Hardy, Lam et al., 2004).
The biochemical assay was configured using purified caspase 1 at a high enzyme concentration to promote formation of the homodimers and thus facilitate the identification of allosteric inhibitors. The overall goal was to identify reversible inhibitors with better drug-like properties than the currently available set of aspartyl-containing peptidomimetics that covalently bind the active site. Caspase 1 was assayed using the profluorescent substrate Ac-WEHD-AFC. After initiation of the assay with substrate the plates were rapidly read using an automated robotic system (Kalypsys, Inc.) to maintain consistent timing. A kinetic mode of detection was used where the initial rate was collected (estimated final product formation was ~10%). Compounds were screened as a concentration-titration series that ranged from 57 uM to 0.7 nM. Below is the protocol used for caspase 1.
NCGC Assay Protocol Summary:
Caspase 1 was prepared in buffer (50 mM HEPES pH 7.5, 50 mM KCl, 200 mM NaCl, 10 mM DTT, 0.1% CHAPS) at a concentration of 66.6 nM and 3 uL was dispensed to all wells using black solid Kalypsys 1536-well plates. 20 nL of DMSO containing compounds was added using a pin-tool (Kalypsys Inc.) to columns 5-48. Then 20 nL of DMSO solution from a control plate was added to columns 1-4. Controls were: Column 1, 16 point titration with each concentration in duplicate (1:1 dilutions in DMSO; final starting concentration was 57 uM) of the caspase 1 inhibitor Ac-WEHD-CHO (Alexis Biochemicals); Column 2, a 16 point titration with each concentration in duplicate of the free AFC fluorophore prepared in DMSO (Alexis Biochemicals), final starting was 40 uM; Column 3 neutral (DMSO only) control; Column 4: DMSO alone, to serve as a negative control (no substrate was added). Then 1 uL of 20 uM the substrate Ac-WEHD-AFC (Alexis Biochemicals) prepared in the same buffer was dispensed to all wells except columns 2 and 4 and the plates were immediately transferred (< 1 min) to the Viewlux. The plates were then exposed using 405 nm excitation/520 nm emission filters for 4 sec and read at 20 sec intervals for 3 min. Final enzyme concentration was 50 nM and the final substrate concentration was 5 uM.
Concentration-response curves were fitted to the data calculated from slope of the linear regression of fluorescent intensity versus time (the rate). The concentration-effect curves were then classified based on curve quality (r2), response magnitude and degree of measured activity. […] Inconclusive compounds had appreciable concentration-dependent effects on both the measured rate and the interpolated basal fluorescence intensity at the start of the reaction but where the basal fluorescent intensity was marginal (e.g. < 10-fold). Inconclusive compounds also encompass highly fluorescent compounds (>100-fold increases in fluorescent intensities values relative to controls) where artificial concentration-dependent decreases in the rate occurred at high compound concentrations due to fluorescent interferences.
Keywords: Caspase 1, proteases, profluorescent, MLSMR, MLSCN, NIH Roadmap, qHTS, NCGC

Activity change, negative = inhibition, inactive:
CC(C)N(CCNC(=O)c1ccc(-n2c(=O)c(=O)[nH]c3ccccc32)cc1)C(C)C -4.26%, Cc1ccccc1CSCC(=O)NC(=O)NC(C)(C)C 0.035%, O=C(O)CCC(=O)NCc1ccc2[nH]c3c(c2c1)CCCC3 -11.4%, CCn1ncc(C2=NOC(C(=O)Nc3ccccc3C(=O)OC)C2)c1C (stereo not drawn) -4.14%, CO[C@H]1COC(=O)[C@@H](C)NC(=O)C/C=C\[C@@H](C)[C@H](OC)COC(=O)C/C=C\[C@@H]1C 1.2% [at 11.5 µM], CO/N=C\[C@@H](C)[C@H](OCc1ccccc1)C(C)C 1.85% [at 11.5 µM], CC(=O)OCC(=O)C1CCC2C3CCC4=CC(=O)CC[C@@]4(C)C3CC[C@]12C (stereo partly drawn) 2.9%, CC(C)[C@@H](OCc1ccccc1)[C@H](C)/C=N\OC[C@@H](C)[C@H](OCc1ccccc1)C(C)C -1.54% [at 11.5 µM], COC(=O)CC1C(C)(C)C(OC(C)=O)C2CC3=C4CC(=O)OC(c5ccoc5)[C@]4(C)CCC3[C@@]1(C)C2=O (stereo partly drawn) 0.908%, O=C(CSc1nc2ccccc2[nH]1)c1cccs1 1.91%, CC(=O)Oc1c2c(c3c(c1CC=C(C)C)O[C@@]14C(=CC5CC1C(C)(C)OC4(C/C=C(\C)C(=O)O)C5=O)C3=O)OC(C)(CCC=C(C)C)C=C2 (stereo partly drawn) -4.73%, Cc1cc(C)cc(C#CC2C=CC(Oc3ccc(C4CCCC4)cc3)C(CO)O2)c1 (stereo not drawn) -0.183% [at 11.5 µM], Cc1sc2c(c1C)c(=O)n(-c1ccccc1)c1nncn21 0.0448%, CC(C)CN1CCc2nc(-c3ccccc3)c3c(c2C1)COC(C)C3 (stereo not drawn) -0.646% [at 11.5 µM], C=CCOC(=O)C(C(C)=O)C(NC(=O)OC)c1ccccc1 (stereo not drawn) -2.17% [at 11.5 µM], COc1c(C(C)C)oc2cc3oc(=O)ccc3cc12 -1.57%, Cc1oc(C)c(C(=O)NCCCC(=O)O)c1C(=O)NCCCC(=O)O 0.175%, CC(CCC(=O)O)C1CCC2C3C(O)C[C@@H]4CC(O)CC[C@@]4(C)C3CC[C@@]12C (stereo partly drawn), CN(C)CCc1c[nH]c2ccc(Cn3cncn3)cc12 -1.76%, Nc1ncn(C2OC(CO)C(O)C2O)c(=O)n1 (stereo not drawn) -1.92%, Cc1occc1C(=O)Nc1nnc(C2CCCCC2)s1 -2.34%, Oc1ccc2c(c1)OCC1c3cc4c(cc3OC21)OCO4 (stereo not drawn) -0.0099%, C#CCC(C(=O)OC)(C(=O)OC)C(C[N+](=O)[O-])c1ccccc1 (stereo not drawn) -0.949% [at 11.5 µM], O=C(c1cccs1)N1CCN(Cc2ccc3c(c2)OCO3)CC1 -3.62%, C=C[C@](C)(O)CCC1C(=C)CCC2[C@@](C)(CO)CCC[C@@]12C (stereo partly drawn) 1.13%, C=C1C([C@@]2(C)C(OC(C)=O)CC(=O)O[C@@](C)(COC(C)=O)C2CC(=O)OC)C(OC=O)C(OC(=O)C(O)C(C)CC)[C@]2(C)C(c3ccoc3)CC(=O)C12O (stereo partly drawn) -0.335%, CSc1ccc(Cl)c(C(=O)OCC(=O)N2CC(C)OC(C)C2)c1 (stereo not drawn) -2.09%, CC(C)(C)c1ccc(OC2C=CC(C#Cc3ccccc3)OC2CO)cc1 (stereo not drawn) -6.01% [at 11.5 µM], COc1cccc([C@H]2Oc3ccc(OC)cc3/C(=N\OCC[C@@H]3C=C[C@H](OC(C)=O)[C@H](COC(C)=O)O3)[C@@H]2O)c1 -0.817% [at 11.5 µM], CC(=O)OCCC(C)C -2.94%, CCCNC(=O)OC[C@@H]1O[C@H](c2ccccc2)C=C[C@@H]1Oc1ccc(OC)cc1 -0.962% [at 11.5 µM], CO[C@H]1COC(=O)C/C=C\[C@H](C)COC(=O)[C@@H](OCc2ccccc2)/C=C\[C@@H]1C -1.1% [at 11.5 µM], C=CCNC(=O)CCCC(=O)NCC=C -0.805%, Oc1cc(O)c2c(c1)OC(c1ccc(O)c(O)c1)C(O)C2 (stereo not drawn) -1.07%, Cn1c(=O)n2n(c1=O)[C@H]1[C@H](O)[C@H]3O[C@H]3C(=O)[C@H]1CC2 1.82% [at 11.5 µM], N#Cc1c(/N=C/N2CCCC2)oc(-c2ccccc2)c1-c1ccccc1 -3.24%, O=C(c1ccc(-n2cnnn2)cc1)N1CCN(C(c2ccccc2)c2ccccc2)CC1 -2.39%, CC(C)CO/N=C1/C[C@@H](O)[C@@H](O)[C@@H]2[C@@H]3C(=O)N(C[C@@H]4CCCO4)C(=O)[C@H]3CC[C@@H]12 -2.12% [at 11.5 µM], COC(=O)c1ccc(C(NC(=O)OCc2ccccc2)/C(C)=C/[C@@H](C)C(=O)NCc2cc(C)on2)cc1 (stereo partly drawn) -1.01%, COC(=O)[C@@H]1C[C@@]2(O)[C@H](O)[C@H](O)[C@H](O)C[C@H]2N1Cc1ccc(C)s1 1.18%, OC(CCl)CCl -4.21%, CCCn1c(-c2ccc(F)cc2)nc2c(NC3CCN(Cc4ccccc4)C3)nc(C)nc21 (stereo not drawn) -1.74%, CO[C@@H]1COC(=O)C/C=C\[C@H](C)[C@@H](NS(=O)(=O)c2ccc(C)cc2)COC(=O)C/C=C\[C@@H]1C 2.78% [at 11.5 µM] and -1.73% [at 11.5 µM], COC(=O)C1=C(N)Oc2cc(C)oc(=O)c2C1c1cccnc1 (stereo not drawn) -0.354%, COC(=O)C(C(=O)OC)[C@@H]1CCCC(=O)C1 -6.21% [at 11.5 µM], CO[C@H]1COC(=O)CCC[C@@H](C)[C@H](OC)COC(=O)[C@@H](C)NC(=O)C/C=C\[C@@H]1C -4.01% [at 11.5 µM], CC(C)C(NC(=O)OCc1ccccc1)C(=O)OCC(=O)N1C(C)CCCC1C (stereo not drawn) 2.43%, Cc1c(O)cc(O)c2c(=O)c(-c3ccc(O)cc3)coc12 4%, C/C(CCN1CCCCc2nc(C)c(C)cc21)=N\O[C@@H](C)c1cn([C@@H]2COC[C@@H]2O)nn1 -3.82% [at 11.5 µM], Cc1cc(NC(=O)COn2nnc3ccccc32)no1 -0.927%, CCC1=C(OC(=O)N(CC)CC)N2C(=O)OC(=NCCc3c[nH]c4ccccc34)[C@]2(C)[C@H]2C1=CC[C@H]1C(=O)N(CC)C(=O)[C@H]12 -2.1%, C/C(CCN1CCc2nc(-c3ccccc3)c(-c3ccccc3)cc2C1)=N\O[C@@H](C)c1cn([C@@H]2COC[C@@H]2O)nn1 -2.17% [at 11.5 µM], CCCN1Cc2cccc(C(=O)NCc3ccccc3)c2C1=O 0.937%, COC(=O)C1=C(C)N(Cc2ccccc2)C2=C3C(=O)N(c4ccccc4)C(=O)C3[C@@](O)(C(=O)OC)C(=O)N2C1c1ccccc1 (stereo partly drawn) 2.38% [at 11.5 µM], CCS(=O)(=O)N(C)[C@@H]1c2cc(C#N)ccc2OC(C)(C)[C@H]1O, CC(C)C(N)C(=O)OCCOCn1cnc2c(=O)[nH]c(N)nc21 (stereo not drawn) 1.53%, CN(CCOc1ccc(CC2SC(=O)NC2=O)cc1)c1ccccn1 (stereo not drawn) 0.247%, CC(C)C(=O)Nc1cccc(C(=O)Nc2ccc3c(c2)OCO3)c1 -1.84%, O=C(O)C(O)[C@@](O)(Cc1ccc(O)cc1)C(=O)O (stereo partly drawn) 1.66%, CCOC(=O)C1C(=O)C=C(c2ccc(OC)cc2)CC1c1ccco1 (stereo not drawn) -17%, COc1ccc(/C=C/NC(=O)Cc2ccc(OC)c(OC)c2)cc1 -0.944% [at 11.5 µM] and -1% [at 11.5 µM], C=CC(=O)c1ccc2ccccc2c1 -1.84%, CC1(C)OC2CO[C@]3(COS(N)(=O)=O)OC(C)(C)OC3C2O1 (stereo partly drawn) -0.898%, O=C(c1cnccn1)N1CCC2(CCCN(Cc3ccccc3)C2)CC1 -0.443%, CCN1CCCC1CNC(=O)Cn1cnc2ccc(S(=O)(=O)N3CCC(C)CC3)cc2c1=O (stereo not drawn) -9.64%, CCCCNc1nc(C)nc2c1nc(-c1ccccc1)n2CCCCN(CC)CC -0.324%, CC1OC(OCC2OC(Oc3c(-c4ccc(O)c(O)c4)oc4cc(O)cc(O)c4c3=O)C(O)C(O)C2O)[C@@H](O)C(O)C1O (stereo partly drawn) -2.04%, COc1ccc(CCC(=O)c2c(O)cc(OC3OC(CO)C(O)C(O)C3O[C@@H]3OC(C)C(O)C(O)C3O)cc2O)cc1O (stereo partly drawn) -0.654%, CC(=O)OCC1OC(C#CCCCc2ccccc2)C=CC1OC(C)=O (stereo not drawn) -0.276% [at 11.5 µM] and -3.22% [at 11.5 µM], CN(C)CCCCNC(=O)c1ccc(Cc2nc3ccccc3[nH]2)cc1 -0.198%, COC(=O)c1ccc(C23CC4(C2)[C@H](CN(Cc2cccnc2)[C@@H]4c2ccccc2)C3c2ccc(Cl)nc2)cc1 (stereo partly drawn) -0.327%, CN(C)/C=N/c1cc(=O)n(C)c(=O)n1CC1CC1 -0.404%, CS(=O)(=O)N(CC(=O)NCc1ccco1)c1ccc2c(c1)OCO2 -0.19%, CO[C@H]1COC(=O)[C@H](Cc2ccccc2)NC(=O)C/C=C\[C@@H](C)[C@H](OC)COC(=O)C/C=C\[C@@H]1C -1.56% [at 11.5 µM], O=C1NS(=O)(=O)c2ccccc21 1.43%, CC1(C)C=CC(=O)[C@]2(C)C1CC(=O)[C@]1(C)C2CC[C@@]2(C)C(c3ccoc3)OC(=O)C3OC321 (stereo partly drawn) -0.79%, CC(=O)OCC(=O)[C@@]1(O)CCC2C3CCC4=CC(=O)CC[C@]4(C)C3C(=O)C[C@]21C (stereo partly drawn) -0.497%, COC1[C@H](OC(N)=O)C(O)[C@H](Oc2ccc3c(O)c(NC(=O)c4ccc(O)c(CC=C(C)C)c4)c(=O)oc3c2C)OC1(C)C (stereo partly drawn) -0.344%, CC(CCO)Nc1nc2c([nH]1)c(=O)n(C)c(=O)n2C (stereo not drawn) -0.389%, C=CCN(c1ccc(C(N)=O)cc1)S(C)(=O)=O 1.76%, CCCCNc1nc2c(c(=O)[nH]c(=O)n2C)n1CCOc1ccccc1 1.95%, CCCc1nc2c(C)cc(-c3nc4ccccc4n3C)cc2n1Cc1ccc(-c2ccccc2C(=O)O)cc1 -1.74%, CCc1c(C)sc(NC(=O)OC)c1C(=O)N1CCOCC1 -1.76%
